The results in this text go back to PubChem BioAssay (Tox21).

Molecules are shown by their SMILES. Where “and” joins values, the source holds several entries; their conditions need not be identical. Equal entries are not always repeated. Results filed as inconclusive are left out. Calls of active or inactive are those of the source. Unless noted, the call rests on the fitted dose curve; in most records, active means well fitted curve in the direction sought with a large enough effect in the repeat runs; inconclusive means weak or mixed curves; inactive means no such curve, though single readings can be large; an effect the other way counts as inactive or inconclusive.

Assay [1] can be described thus: qHTS assay to identify aromatase inhibitors - cell viability counter screen (AID 743084).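 Further: cells stimulated with testosterone during compound exposure; nearly all actives have a fitted effect of over 55% in size.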 Further: potency means the concentration at half of the fitted maximal effect. In general terms: Quantitative high-throughput screening tests each substance at several concentrations.
Assay [2] has as its target Aryl hydrocarbon receptor (Homo sapiens) (UniProt P35869). Kind of assay: qHTS assay to identify small molecule that activate the aryl hydrocarbon receptor (AhR) signaling pathway (AID 743085). Further: nearly all actives have a fitted effect of over 15% in size. Further: potency means the concentration at half of the fitted maximal effect.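 On activation: HG2L7.5c1 human HepG2 liver cells with stably integrated DRE-driven firefly reporter; series mostly up to about 70 µM.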 The method, boiled down: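 A multiplexed format paired cell viability (CellTiter-Fluor fluorescence) with AhR-dependent luciferase output (ONE-Glo luminescence) in the same wells of HepG2 DRE-luc cells after 24 h compound exposure at 37C.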

Assay [3] in a line: qHTS assay to identify small molecule that activate the aryl hydrocarbon receptor (AhR) signaling pathway - cell viability counter screen (AID 743086).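 Further: HepG2 liver cells carrying the AhR DRE luciferase reporter; series mostly up to about 70 µM; nearly all actives have a fitted effect of over 45% in size.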 The method in brief:
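HepG2-AhR-luc (HG2L7.5c1) cells, 4000/well, treated 24 h at 37 C with compound; viability measured as CellTiter-Fluor fluorescence after 30 min in the same wells as the luciferase read.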

In assay [4] the target is Peroxisome proliferator-activated receptor gamma (Homo sapiens) (UniProt P37231). Kind of assay: qHTS assay to identify small molecule agonists of the peroxisome proliferator-activated receptor gamma (PPARg) signaling pathway (AID 743094; active means well fitted activation curve with a large enough effect in the signal ratio in the repeat runs, not every such curve was filed as active; the % refers to the signal ratio). The method in brief:
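GeneBLAzer PPARg UAS-bla HEK293H cells were plated, rested 5 h, then exposed to compounds for 17 h at 37C. Beta-lactamase activity was read by LiveBLAzer B/G FRET substrate fluorescence after 1 h at room temperature.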

Assay [5] in a line: qHTS assay to identify small molecule antagonists of the peroxisome proliferator-activated receptor gamma (PPARg) signaling pathway - cell viability counter screen (AID 743194). Further: nearly all actives have a fitted effect of over 55% in size. Further: potency means the concentration at half of the fitted maximal effect. Particulars: Potency: co-treated with 50 nM rosiglitazone. The method, boiled down: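 Cytotoxicity counter screen in PPARg-bla HEK293H cells, same wells as reporter assay. Compounds plus 50 nM rosiglitazone (final) for 17 h at 37 C, then viability read by CellTiter-Glo luminescence.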

A short description of assay [6]: qHTS assay for small molecule agonists of the antioxidant response element (ARE) signaling pathway (AID 743202; active means well fitted activation curve with a large enough effect in the signal ratio in the repeat runs, not every such curve was filed as active; the % refers to the signal ratio). The method, boiled down:
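Agonist mode reporter screen: HepG2 cells with ARE-controlled beta-lactamase are incubated with test compounds for 16 h at 37 C, and beta-lactamase activity is measured as fluorescence of cleaved B/G FRET substrate.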

Assay [7] is described as follows: qHTS assay for small molecule agonists of the antioxidant response element (ARE) signaling pathway - cell viability counter screen (AID 743203; calls by dose curve; further: nearly all actives have a fitted effect of over 55% in size; further: potency means the concentration at half of the fitted maximal effect). The method in brief:
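ARE-bla HepG2 cells were plated, rested 5 h at 37C/5% CO2, then exposed to compounds in DMSO for 16 h. Viability was read as CellTiter-Glo luminescence after 30 min at room temperature, in the same wells as the ARE screen.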

The nature of assay [8]: qHTS assay for small molecule activators of the heat shock response signaling pathway - cell viability counter screen (AID 743209). Further: nearly all actives have a fitted effect of over 50% in size. Further: potency means the concentration at half of the fitted maximal effect. The method in brief:
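HSE-bla HeLa cells plated overnight, then exposed to Tox21 compounds (23 nL in DMSO) for 5 h at 37 C. After the bla reporter read, CellTiter-Glo was added in the same wells and luminescence read after 30 min at room temperature.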

Assay [9] is described as follows: qHTS assay for small molecule activators of the heat shock response signaling pathway (AID 743210; active means well fitted activation curve with a large enough effect in the signal ratio in the repeat runs, with a control signal flat, not every such curve was filed as active; the % refers to the signal ratio;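 further: HeLa cells with beta-lactamase reporter driven by heat shock elements; series mostly up to about 63 µM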). The method in brief: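 Quantitative high-throughput format using an engineered HeLa line in which heat shock response elements drive beta-lactamase; after 5 h with compound, cells received a B/G FRET substrate and fluorescence was read.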
The target in assay [10] is Peroxisome proliferator-activated receptor gamma (Homo sapiens) (UniProt P37231). Kind of assay: qHTS assay to identify small molecule antagonists of the peroxisome proliferator-activated receptor gamma (PPARg) signaling pathway (AID 743191; calls by dose curve; further: series mostly up to about 63 µM; nearly all actives have a fitted effect of over 30% in size). The method, boiled down:
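GeneBLAzer PPARg UAS-bla HEK293H cells, 5 h post-plating, exposed to compounds 17 h at 37C. LiveBLAzer B/G FRET substrate added for 1 h at room temperature; beta-lactamase reporter read by fluorescence intensity.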

Peroxisome proliferator-activated receptor gamma (Homo sapiens), sequence (P37231 whole entry, looked up): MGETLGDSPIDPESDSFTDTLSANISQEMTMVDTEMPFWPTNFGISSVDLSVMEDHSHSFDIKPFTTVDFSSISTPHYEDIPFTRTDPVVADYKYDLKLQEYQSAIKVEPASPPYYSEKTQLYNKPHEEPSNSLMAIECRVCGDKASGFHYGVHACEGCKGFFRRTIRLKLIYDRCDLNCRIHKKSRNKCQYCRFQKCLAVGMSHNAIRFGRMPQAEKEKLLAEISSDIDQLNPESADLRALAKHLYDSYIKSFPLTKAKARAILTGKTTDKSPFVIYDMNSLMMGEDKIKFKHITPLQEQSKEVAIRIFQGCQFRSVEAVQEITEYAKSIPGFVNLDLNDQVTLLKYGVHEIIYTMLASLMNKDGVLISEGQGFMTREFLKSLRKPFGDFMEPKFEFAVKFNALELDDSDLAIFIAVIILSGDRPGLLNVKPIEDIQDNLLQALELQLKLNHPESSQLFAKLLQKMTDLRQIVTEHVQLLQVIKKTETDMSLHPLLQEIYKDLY
Aryl hydrocarbon receptor (Homo sapiens), sequence (P35869 whole entry, looked up): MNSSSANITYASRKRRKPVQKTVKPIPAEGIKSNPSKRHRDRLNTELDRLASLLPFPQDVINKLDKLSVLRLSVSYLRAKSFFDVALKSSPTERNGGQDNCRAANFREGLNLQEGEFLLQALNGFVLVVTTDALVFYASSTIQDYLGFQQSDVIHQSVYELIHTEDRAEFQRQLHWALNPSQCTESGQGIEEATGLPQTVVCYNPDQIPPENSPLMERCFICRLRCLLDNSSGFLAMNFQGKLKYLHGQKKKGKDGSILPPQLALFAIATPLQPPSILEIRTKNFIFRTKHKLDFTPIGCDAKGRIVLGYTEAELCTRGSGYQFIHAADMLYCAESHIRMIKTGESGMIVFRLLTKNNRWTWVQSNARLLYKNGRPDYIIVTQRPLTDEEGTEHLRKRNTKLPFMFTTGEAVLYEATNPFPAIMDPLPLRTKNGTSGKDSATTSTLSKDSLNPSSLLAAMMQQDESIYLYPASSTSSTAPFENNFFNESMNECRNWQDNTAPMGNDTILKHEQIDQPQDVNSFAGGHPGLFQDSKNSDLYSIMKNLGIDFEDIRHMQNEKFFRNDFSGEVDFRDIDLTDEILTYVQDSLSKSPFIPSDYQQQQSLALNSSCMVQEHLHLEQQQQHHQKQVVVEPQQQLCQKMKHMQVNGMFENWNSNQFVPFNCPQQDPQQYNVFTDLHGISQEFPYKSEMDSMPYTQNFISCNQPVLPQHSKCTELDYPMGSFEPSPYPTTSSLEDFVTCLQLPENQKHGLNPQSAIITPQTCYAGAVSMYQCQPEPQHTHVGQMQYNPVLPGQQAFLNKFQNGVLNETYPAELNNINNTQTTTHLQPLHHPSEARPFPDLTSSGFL

Take `C=CC(=O)NC(C)(C)CC(C)=O`: the Potency result in assay [1], in assay [2], in [3], in assay [4], in assay [5] and in [6] was “inactive” throughout. In addition, the Potency result in assay [7], in assay [8] and in [9] was “inactive” in each case.
For the compound `COc1cc(CC(C)N)c(OC)cc1Br` (stereo not drawn), the Potency entry in [1], in [2], in assay [3], in assay [4], in assay [5] and in [7] was “inactive” each time. Besides, the Potency entry in [8] and in assay [9] was “inactive” in each case.
For the compound `CC[N+]1(C)CCCC(OC(=O)C(O)(c2ccccc2)c2ccccc2)C1` (stereo not drawn), the Potency result in [1], in [2], in assay [3], in assay [4], in assay [5] and in assay [6] was “inactive” each time. The Potency entry in assay [7], in [8] and in [9] was “inactive” in each case.
Turning to `CN1CC[C@]23c4c5ccc(O)c4O[C@H]2[C@@H](O)CC[C@H]3[C@H]1C5`, the Potency entry in assay [1], in assay [2], in [3], in assay [4], in assay [5] and in assay [6] was “inactive” in each case. Also, the Potency result in assay [7] and in [8] was “inactive” throughout.
With `O=C1NC(=O)C(=O)C(=O)N1`, the Potency result in [1], in assay [2], in assay [3], in assay [4], in assay [5] and in [6] was “inactive” each time. Also, the Potency result in assay [7] and in assay [8] was “inactive” each time.
On to `NNCCO`, for which the Potency result in assay [1], in assay [2], in assay [3], in assay [4], in assay [5] and in [6] was “inactive” throughout. Besides, the Potency entry in [7], in [8] and in assay [9] was “inactive” in each case.
For `O=C(Cl)OCCOCCOC(=O)Cl`, the Potency entry in [1], in assay [2], in [3], in [4], in [5] and in assay [7] was “inactive” each time. Further, in [8], the Potency entry is “inactive”.
On to `CC(C)(C#N)C(C)(C)C#N`, for which the Potency result in [1], in assay [2], in assay [3], in assay [4], in [5] and in assay [6] was “inactive” throughout. Moreover, the Potency entry in [7], in [8] and in [9] was “inactive” in each case.
`Nc1ccccc1C(=O)OCCc1ccccc1`: the Potency entry in assay [1], in assay [3], in assay [4], in assay [5], in [7] and in [8] was “inactive” in each case. The Potency result in [9] is “inactive”. Further, the Potency in assay [2] was 30.6 µM (active).
Turning to `CCc1ccccc1N`, the Potency entry in assay [1], in [2], in assay [3], in assay [4], in assay [10] and in assay [7] was “inactive” each time. Also, the Potency entry in assay [8] and in assay [9] was “inactive” each time.
For the compound `CCOC(=O)NC(O)C(Cl)(Cl)Cl` (stereo not drawn), the Potency result in assay [1], in [2], in assay [3], in [4], in assay [5] and in assay [6] was “inactive” in each case. The Potency entry in assay [7] and in assay [9] was “inactive” in each case.
`CC(O)CN1CCN(CC(=O)[O-])CCN(CC(=O)[O-])CCN(CC(=O)[O-])CC1.[Gd+3]` (stereo not drawn): the Potency entry in assay [1], in assay [2], in assay [3], in [4], in assay [5] and in [6] was “inactive” throughout. The Potency result in [7], in assay [8] and in [9] was “inactive” in each case.
On to `C=CC(=O)OCC`, for which the Potency result in assay [1], in [2], in [3], in assay [4], in [5] and in assay [6] was “inactive” each time. Besides, the Potency result in [7] and in assay [8] was “inactive” each time.
For the compound `CCCCCCCCn1sccc1=O`, the Potency is 12.2 µM (active) and 40.4 µM (active) in assay [1]; 34.7 µM (active) and 28.9 µM (active) in assay [5]; 21.7 µM (active) and 25.5 µM (active) in assay [7]. In addition, the Potency entry in assay [2], in [3], in assay [4] and in assay [8] was “inactive” throughout.
Regarding `OCCSSCCO`, the Potency entry in assay [1], in [2], in assay [3], in assay [4], in [5] and in assay [7] was “inactive” throughout. Further, in assay [8], the Potency result was “inactive”.
Take `CCC(C)(C)c1ccc(O)c(C(C)(C)CC)c1`: the Potency in [1] is 42.8 µM (active) and 27.3 µM (active); in assay [5], 24.3 µM (active) and 21.9 µM (active); in [7], 61.1 µM (active); in [8], 17.2 µM (active) and 17.4 µM (active). Besides, the Potency entry in assay [2], in assay [3], in assay [4] and in assay [6] was “inactive” throughout.
On to `SCc1ccccc1`, for which the Potency entry in [1], in [2], in [3], in assay [4], in [5] and in assay [6] was “inactive” throughout. Besides, the Potency entry in assay [7], in assay [8] and in [9] was “inactive” in each case.
For the compound `Clc1ccccc1`, the Potency result in assay [1], in assay [2], in assay [3], in assay [4], in [5] and in assay [6] was “inactive” throughout. Moreover, the Potency entry in [7], in assay [8] and in assay [9] was “inactive” throughout.
On to `C[C@H](N)[C@H](O)c1ccc(O)c(O)c1`, for which the Potency entry in assay [1], in [2], in assay [3], in assay [4], in assay [5] and in assay [7] was “inactive” each time. Besides, the Potency result in [8] is “inactive”.
Take `CC(C)CCCCCCCOC(=O)c1ccccc1C(=O)OCCCCCCCC(C)C`: the Potency result in assay [1], in assay [2], in assay [3], in assay [4], in assay [10] and in assay [7] was “inactive” throughout. Also, the Potency result in [8] and in [9] was “inactive” in each case.
